The record followed here is article PMC8769072, “Proteome‐scale mapping of binding sites in the unstructured regions of the human proteome” (Molecular Systems Biology, 2022).

NEDD4 890-928, P46934, sequence (P46934 890-928): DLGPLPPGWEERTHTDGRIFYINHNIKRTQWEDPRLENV
YAP1 169-207, P46937, sequence (P46937 169-207): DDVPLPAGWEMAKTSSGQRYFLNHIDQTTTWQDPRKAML

As for GNSGFQLLDLVHEEGE [SLC7A6OS, Q96CW6], the “selected by phage display” value in the assay with MAP1LC3A 2-121, Q9H492 is “confidence 2 (active)”.
Turning to QEEWALLDPSQKNLYR [ZNF878, C9JN71], the “selected by phage display” value in the assay with MAP1LC3B 2-119, Q9GZQ8 was “confidence 2 (active)”.
Regarding EDSLPPYKLKLDLTKL [TMEM59L, Q9UK28], the “selected by phage display” value in the assay with NEDD4 890-928, P46934 is “confidence 2 (active)”; with YAP1 169-207, P46937, “confidence 4 (active)”.
As for PPPQYIHPNSINVDGN [PRDM4, Q9UKN5], the “selected by phage display” value with NEDD4 890-928, P46934 is “confidence 2 (active)”.
Take AEESFTTLNVDIRNHQ [USP9X, Q93008]: in the assay with MAP1LC3A 2-121, Q9H492, the “selected by phage display” value is “confidence 2 (active)”.
As to MAMSNGNNDFVVLSNS [DISP1, Q96F81], the “selected by phage display” value with MAP1LC3B 2-119, Q9GZQ8 is “confidence 2 (active)”.
As to RLSISLPSYESLTGLD [TMEM51, Q9NW97], the “selected by phage display” value with NEDD4 890-928, P46934 is “confidence 2 (active)”.
Take DSWGIIAEPRQSAFSN [IRS4, O14654]: in the assay with MAP1LC3A 2-121, Q9H492, the “selected by phage display” value is “confidence 4 (active)”.
Consider PPAPLAHSDDYVHISL [TSC1, Q92574], for which, in the assay with MAP1LC3B 2-119, Q9GZQ8, the “selected by phage display” value is “confidence 2 (active)”.
For DSWEIIEGLKIGQTNV [OSBPL6, Q9BZF3], the “selected by phage display” value with MAP1LC3B 2-119, Q9GZQ8 is “confidence 3 (active)”.
Regarding MARRYDELPHYPGIVD [MEIS3, Q99687], the “selected by phage display” value with NEDD4 890-928, P46934 is “confidence 3 (active)”.
On to ASERPPTYAELVPRVP [SH2D3A, Q9BRG2], for which the “selected by phage display” value with NEDD4 890-928, P46934 is “confidence 3 (active)”.
Turning to TAPPPYSPSPNPYQTA [FAM168A, Q92567], the “selected by phage display” value with NEDD4 890-928, P46934 is “confidence 3 (active)”.
With DLNSQDRVDHEEWEMV [STBD1, O95210], the “selected by phage display” value with MAP1LC3A 2-121, Q9H492 was “confidence 4 (active)”.
For the molecule ALPEPPPPYEFSASSA [N4BP3, O15049], the “selected by phage display” value with NEDD4 890-928, P46934 was “confidence 3 (active)”.
For NLPVGYPPQYPPTAFQ [PLSCR1, O15162], the “selected by phage display” value with NEDD4 890-928, P46934 was “confidence 2 (active)”.
Take TSPIADFPAPPPYSAV [SYNPO2, Q9UMS6]: in the assay with NEDD4 890-928, P46934, the “selected by phage display” value was “confidence 4 (active)”.
TSSSLAYPPPPSYPSP [EGR2, P11161]: in the assay with NEDD4 890-928, P46934, the “selected by phage display” value is “confidence 3 (active)”.
With VPAFEVLEISPQEVSS [MS4A2, Q01362], in the assay with MAP1LC3A 2-121, Q9H492, the “selected by phage display” value was “confidence 2 (active)”.
Take DKNDYLPLYSSSTKVK [ZNF148, Q9UQR1]: in the assay with NEDD4 890-928, P46934, the “selected by phage display” value was “confidence 2 (active)”.
Turning to LANVIAPPPPPYTPNP [PROSER1, Q86XN7], the “selected by phage display” value in the assay with NEDD4 890-928, P46934 is “confidence 2 (active)”.
WEVVTSAIPRGAWHGA [ZNF419, Q96HQ0]: in the assay with MAP1LC3A 2-121, Q9H492, the “selected by phage display” value was “confidence 2 (active)”.
Turning to HVRDAIRSYTEDWAIV [DOCK7, Q96N67], the “selected by phage display” value in the assay with MAP1LC3B 2-119, Q9GZQ8 is “confidence 2 (active)”.
Consider DAGLGFVDLTDLTDHQ [PEG3, Q9GZU2], for which the “selected by phage display” value with MAP1LC3A 2-121, Q9H492 is “confidence 3 (active)”.
FLPPYPPQEANRSITS [VPS37A, Q8NEZ2]: the “selected by phage display” value in the assay with NEDD4 890-928, P46934 was “confidence 3 (active)”.
ADLPPPYSPTPQGPAQ [CYYR1, Q96J86]: the “selected by phage display” value with NEDD4 890-928, P46934 was “confidence 2 (active)”; with YAP1 169-207, P46937, “confidence 3 (active)”.
Take AGHQLGLEADGHWGLL [ZNF469, Q96JG9]: in the assay with MAP1LC3B 2-119, Q9GZQ8, the “selected by phage display” value is “confidence 3 (active)”.
In the case of DLPAYTSPTNFPAVLS [ABCA2, Q9BZC7], the “selected by phage display” value with NEDD4 890-928, P46934 was “confidence 3 (active)”.
As for VPFTELVVQSITPHQS [BMP2K, Q9NSY1], the “selected by phage display” value with MAP1LC3A 2-121, Q9H492 was “confidence 3 (active)”.
On to HLGEWGHLDPAEENLK [ZSCAN18, Q8TBC5], for which, in the assay with MAP1LC3A 2-121, Q9H492, the “selected by phage display” value is “confidence 2 (active)”.
PHSHDWVWLGNEVELL [TMEM132B, Q14DG7]: in the assay with MAP1LC3B 2-119, Q9GZQ8, the “selected by phage display” value was “confidence 2 (active)”.
On to ASDPPPPYSDFHPNNQ [ABRAXAS2, Q15018], for which the “selected by phage display” value with NEDD4 890-928, P46934 was “confidence 3 (active)”.
For ATTHYHTYLPPPYPGS [RUNX2, Q13950], the “selected by phage display” value in the assay with NEDD4 890-928, P46934 was “confidence 2 (active)”.
With QAVTHDNEWEMLSPQP [PRUNE2, Q8WUY3], the “selected by phage display” value in the assay with MAP1LC3B 2-119, Q9GZQ8 was “confidence 4 (active)”.
For the molecule YLSEGFGYGMPPLYPQ [NFATC4, Q14934], the “selected by phage display” value with NEDD4 890-928, P46934 was “confidence 2 (active)”.
With DIGGFTLLDGKLVLLG [RASAL3, Q86YV0], in the assay with MAP1LC3B 2-119, Q9GZQ8, the “selected by phage display” value is “confidence 4 (active)”.
WTDLASIFGSNKDLMG [NLRP2, Q9NX02]: the “selected by phage display” value with MAP1LC3A 2-121, Q9H492 is “confidence 3 (active)”.
Take EDGYTQLHFDSQSNTR [CLEC7A, Q9BXN2]: the “selected by phage display” value in the assay with MAP1LC3B 2-119, Q9GZQ8 was “confidence 2 (active)”.
On to ALPPYSNAGDLYSEPV [EGR3, Q06889], for which the “selected by phage display” value in the assay with NEDD4 890-928, P46934 was “confidence 2 (active)”.
Consider LPEGFQLLQIDAEGEA [TRMT10B, Q6PF06], for which the “selected by phage display” value with MAP1LC3A 2-121, Q9H492 was “confidence 2 (active)”.
Turning to EYEIIETIGNGAYGVV [MAPK7, Q13164], in the assay with MAP1LC3B 2-119, Q9GZQ8, the “selected by phage display” value is “confidence 2 (active)”.
For VDNRESSENWEIIRED, the “selected by phage display” value with MAP1LC3B 2-119, Q9GZQ8 is “confidence 2 (active)”.
Take TAPPTYTETLSTAPLA [SYNPO, Q8N3V7]: the “selected by phage display” value with NEDD4 890-928, P46934 is “confidence 3 (active)”.
For NSTPPPYERTRLSPPR [RBM14, Q96PK6], the “selected by phage display” value with NEDD4 890-928, P46934 was “confidence 3 (active)”.
On to AVQVPESFEHLPPLPE [ATF7IP2, Q5U623], for which the “selected by phage display” value with MAP1LC3A 2-121, Q9H492 was “confidence 4 (active)”.
Turning to DQRLPPYPYSSPSLVL [CRTC2, Q53ET0], the “selected by phage display” value with NEDD4 890-928, P46934 is “confidence 4 (active)”; with YAP1 169-207, P46937, “confidence 3 (active)”.
Consider GSPPSYSEALLDQRPA [LDLRAD3, Q86YD5], for which, in the assay with NEDD4 890-928, P46934, the “selected by phage display” value was “confidence 3 (active)”.
Turning to HDEAWMVLKQVHDTNM [SV2A, Q7L0J3], the “selected by phage display” value in the assay with MAP1LC3B 2-119, Q9GZQ8 was “confidence 3 (active)”.
For QSNADALPPDYSVVRG [LYPD5, Q6UWN5], the “selected by phage display” value in the assay with NEDD4 890-928, P46934 was “confidence 2 (active)”.
As to EPGWVVLDQPDAAAHL, the “selected by phage display” value with MAP1LC3B 2-119, Q9GZQ8 was “confidence 4 (active)”.
Regarding APELWTELTGLAASSE [KIFC2, Q96AC6], the “selected by phage display” value with MAP1LC3A 2-121, Q9H492 is “confidence 3 (active)”.
KPIKENIEESYVHLDI [FRYL, O94915]: the “selected by phage display” value in the assay with MAP1LC3B 2-119, Q9GZQ8 was “confidence 3 (active)”.
For SEGTDNGDLPSYVSAF [RINT1, Q6NUQ1], the “selected by phage display” value in the assay with NEDD4 890-928, P46934 was “confidence 2 (active)”.
As for LAGGPAVGGLPPYATF [OTUD7B, Q6GQQ9], the “selected by phage display” value with NEDD4 890-928, P46934 is “confidence 2 (active)”.
Turning to LEAEVDFTVIGDYHGS [EPB41L1, Q9H4G0], in the assay with MAP1LC3A 2-121, Q9H492, the “selected by phage display” value was “confidence 2 (active)”.
Turning to SLEPPSPFELLEPPTS [MAP1S, Q66K74], the “selected by phage display” value with MAP1LC3A 2-121, Q9H492 was “confidence 3 (active)”.
For the molecule SPPDYLQTVSHPEVYR [SH3D21, A4FU49], in the assay with NEDD4 890-928, P46934, the “selected by phage display” value was “confidence 3 (active)”.
ASPQGEWTILELETQH [KIAA1107, Q9UPP5]: in the assay with MAP1LC3A 2-121, Q9H492, the “selected by phage display” value is “confidence 3 (active)”.
As for EPWAQLEASDIHTAAA [WDR90, Q96KV7], the “selected by phage display” value in the assay with MAP1LC3A 2-121, Q9H492 is “confidence 3 (active)”; with MAP1LC3B 2-119, Q9GZQ8, “confidence 4 (active)”.
Turning to LPSYPVAPTSRASPSP [CCDC87, Q9NVE4], the “selected by phage display” value with NEDD4 890-928, P46934 is “confidence 3 (active)”.
For the molecule LNVSSREEAFTDLSLA [USP35, Q9P2H5], in the assay with MAP1LC3A 2-121, Q9H492, the “selected by phage display” value was “confidence 3 (active)”.
